Bioassay records: PubChem, National Center for Advancing Translational Sciences (NCATS)
A selection: hits, their analogues and other compounds. The true share with any hit is near 2.4%.
D2 antagonist: antagonizes the human D2 dopamine receptor; P14416; HEK293 TREx D2 cells, calcium flux, dopamine EC80; inhibition, % at 10 µM; hit rate 2% among 340,000; AID 485344; in the data active means inhibition above about 30%; inactive means below that, where a call was filed; further: 0% is about no effect
Target sequence (P14416 whole entry, looked up): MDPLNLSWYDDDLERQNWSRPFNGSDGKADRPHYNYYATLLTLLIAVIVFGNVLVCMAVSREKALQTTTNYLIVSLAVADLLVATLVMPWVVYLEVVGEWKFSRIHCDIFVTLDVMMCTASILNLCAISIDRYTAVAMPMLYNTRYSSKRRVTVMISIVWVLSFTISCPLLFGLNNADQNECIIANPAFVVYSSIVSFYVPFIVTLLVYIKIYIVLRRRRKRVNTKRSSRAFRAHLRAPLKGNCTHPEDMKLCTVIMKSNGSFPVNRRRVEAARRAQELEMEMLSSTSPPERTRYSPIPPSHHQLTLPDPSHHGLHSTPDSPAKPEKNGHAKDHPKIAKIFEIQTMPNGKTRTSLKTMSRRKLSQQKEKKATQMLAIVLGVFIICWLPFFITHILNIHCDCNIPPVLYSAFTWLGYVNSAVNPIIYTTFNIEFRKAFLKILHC
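HEK293 T-REx D2 cells, tet-induced, calcium dye no-wash. Cpd pintool add, 180 s kinetic, then EC80 DA, 180 s kinetic. Ca flux read.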
D2 ag-1: agonists of human D2 dopamine receptor. activation, % at 2 µM. hit rate 0.53% among 340,000. P14416. HEK293 T-REx D2 cells, calcium flux agonist mode;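 active means activation over 3 SD above normal in the single-dose calcium agonist read, cut at about 30% in these data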; further: 0% is about no effect
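Tetracycline-induced HEK293 T-REx cells with force-coupled D2 receptor, plated overnight at 30 C, loaded with no-wash calcium dye. After a 10 s baseline, compound was pin-added and calcium flux read kinetically for 180 s; calcium rises flagged agonists.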
D2 PAM-1: potentiates the human D2 dopamine receptor allosterically. DiscoveRx D2 beta-arrestin cells, luminescence, 90 min; 100% = 57 uM dopamine signal. P14416. AID 624464. potentiation, % (concentration not given with the values). hit rate 0.23% among 360,000; in the data active means potentiation above about 50%; inconclusive means mostly about 30% to 49%
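D2 cells co-treated with compound plus 50 nM dopamine (EC20) for 90 min at 37 deg C to detect potentiation. Beta-arrestin recruitment was read as enzyme-fragment luminescence after 1 h at ambient temperature. Full response was set by 57 uM dopamine.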
D2 ag-2: agonists of human D2 dopamine receptor (beta-arrestin) | DiscoveRx PathHunter D2 beta-arrestin, luminescence, 90 min; 100% = 57 uM dopamine signal | activation, % (test concentration not listed) | hit rate 0.084% among 360,000; in the data active means activation above about 40%; inconclusive means between about 15% and that limit
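DiscoveRx PathHunter D2 beta-arrestin cells (2,100/well) attached overnight, then compound-stimulated 90 min at 37 C in HBSS/10 mM HEPES/0.1% Tween-20 buffer; beta-galactosidase complementation read by luminescence after 1 h at ambient temperature. Dopamine 57 uM final (EC100) as control.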
D2 PAM-2: positive allosteric modulators of human D2 dopamine receptor; hit rate 0.34% among 340,000; potentiation, % at 10 µM; P14416; HEK293 T-REx D2, calcium flux, EC20 dopamine potentiation;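 active means potentiation over 3 SD above the plate norm, cut at about 30% in these data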; further: 0% is about no effect
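Primary screen. Calcium kinetics in induced HEK293 T-REx D2 cells: compound pre-addition 180 s, EC20 dopamine, 180 s more.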
Active calls of the source: *; ? = inconclusive; nt = no result shown; ! = not active in a repeat.

SMILES | D2 antagonist | D2 ag-1 | D2 PAM-1 | D2 ag-2 | D2 PAM-2
CC(C)OC(=O)C1C(=O)CC(C)(O)C(C(=O)OC(C)C)C1c1cccc(O)c1 (stereo not given) | 31.8* | 1.7 | -3.0 | -3.5 | -7.2
CCOc1ccc(CN(C)c2nc(-c3cccnc3)nc3ccccc23)cc1OC | 36.0* | 0.1 | -6.1 | -0.1 | -13.6
CCCN1CCN(c2nc(-c3cccs3)nc3ccccc23)CC1 | 36.6* | -0.7 | -42.5 | -2.2 | -15.0
COc1ccccc1N1CCN(C2CCCN(C(=O)c3csc(C)n3)C2)CC1 (stereo not given) | 2.9 | -0.1 | -30.3 | -6.1 | 10.0
COc1cccc2c1cc1c(=O)n(CC(=O)NCc3ccco3)nc(C)n12 | nt | 0.5 | nt | nt | nt
CN1C(=O)CSc2ccc(NC(=O)NCc3ccccc3)cc21 | 30.2* | -1.3 | -3.1 | -2.0 | -22.1
CCOc1ccccc1C(=O)N1CCCCC1CCN1CCOCC1 (stereo not given) | nt | 0.5 | nt | nt | 9.9
Cc1cc2nnc(SCC(=O)N3CCCCC3)n2c(N)n1 | 1.7 | 0.1 | -4.5 | -4.5 | 16.2
CCCc1cc(=O)n2nc(N3CCC(C(=O)Nc4c(F)c(F)c(F)c(F)c4F)CC3)sc2n1 | 37.5* | 0.5 | -4.4 | 2.6 | -1.4
COc1ccccc1CN1CCC(CNS(=O)(=O)c2cc(-c3onc(C)c3C)ccc2OC)CC1 | 33.4* | -0.6 | -30.5 | -2.9 | 10.0
NC(=O)c1ccccc1NC(=O)CC12CC3CC(CC(Br)(C3)C1)C2 | -4.7 | 5.4 | -5.5 | -0.9 | 36.3*
CCCCCNC(=O)C1CCC(Cn2c(=O)c3sccc3n(CC)c2=O)CC1 (stereo not given) | nt | 0.0 | nt | nt | 6.3
Cc1ccc(C(=O)NNc2ncnc3c2cnn3C)cc1 | 30.9* | -0.5 | -9.9 | -1.5 | 12.0
Cc1cccc(NC(=O)CN2C(=O)COc3ccc(S(=O)(=O)N4CCC(C)CC4)cc32)c1C | nt | -1.0 | nt | nt | 2.4
COc1ccc(N2CCN(C(=O)CCNS(=O)(=O)c3ccc(C)cc3)CC2)cc1 | 11.6 | -1.0 | 0.2 | -6.5 | 6.6
COc1cc(NC(=O)c2ccc3c(c2)OCO3)ccc1NC(=O)C(C)C | 64.3* | -0.7 | -5.8 | -4.5 | -1.6
CCOC(=O)c1nnc2c(-c3ccc(Cl)cc3)c(C)nn2c1C | nt | 0.6 | nt | nt | -3.0
CCOc1ccccc1NC(=O)Cn1c(=O)ccc2cc(S(=O)(=O)N3CCC(C)CC3)ccc21 | nt | 1.1 | nt | nt | -5.1
CN1CCN(c2oc(-c3ccccc3Cl)nc2S(=O)(=O)c2ccccc2)CC1 | 78.6* | 0.7 | -49.6 | -4.0 | -21.5
COc1cccc(-c2nc(NC(C)C)c3ccccc3n2)c1O | 32.5* | 11.8 | 12.0 | 0.1 | 10.5
COc1ccc2c(c1)c1nc3ccccc3nc1n2CCCN1C(=O)c2ccccc2C1=O | 0.1 | 0.7 | -7.2 | -0.4 | 13.4
O=C(CSc1nnc2ccc3ccccc3n12)c1ccc(F)cc1 | nt | -1.1 | nt | nt | 7.9
N#CC1=C(N)Oc2ccccc2C12C(=O)Nc1n[nH]c(-c3ccccc3)c12 (stereo not given) | -2.2 | -0.7 | 22.4 | 8.1 | 1.5
CC(=O)OCCNc1nc(-c2ccccc2)nc2ccccc12 | 38.0* | 1.4 | 0.0 | -5.6 | -0.6
CCSc1nnc(NC(=O)c2cc(C)on2)s1 | 55.6* | 2.4 | -7.2 | -2.6 | nt
SMILES | D2 antagonist | D2 ag-1 | D2 PAM-1 | D2 ag-2 | D2 PAM-2
Cc1ccc(C(C(=O)NC2CCCCC2)N(CCCN2CCOCC2)C(=O)c2snc(C(N)=O)c2N)cc1 (stereo not given) | 49.2* | 0.3 | -18.9 | -3.0 | -18.0
CC(C)(C)OC(=O)N1CCC(c2c(C(=O)NCCN3CCC(Cc4ccccc4)CC3)cnn2-c2ccc(F)cc2)CC1 | nt | 3.0 | nt | nt | 0.9
CC1=CCC(C(=O)O)C(C(=O)NC2CCCCC2)C1 (stereo not given) | 44.6* | 1.9 | -3.9 | 0.7 | 20.4
CCOc1ccc(NC(=O)N2CCN3CCCCC3C2)cc1 (stereo not given) | nt | nt | nt | nt | -5.5
Cc1ccc2c(c1)C(C)CC(C)(C)N2C(=O)CN1CCN(C)CC1 (stereo not given) | 36.2* | -1.0 | -31.0 | -5.0 | -19.6
Clc1ccc(N=c2ssnc2Cl)nc1 | -4.9 | 1.0 | 103.4* | -1.2 | -7.6
Cc1cc(NS(=O)(=O)c2ccccc2)cc(Cl)c1O | -4.7 | 0.5 | 88.1* | ? | 6.3
COc1ccc(CN2CCC(C(N)=O)CC2)cc1OCc1ccccc1 | -1.8 | -0.2 | 0.0 | -4.2 | -3.9
COc1cc(N)c(Cl)cc1C(=O)OCC(=O)c1cccs1 | 32.7* | 0.8 | -4.2 | -3.8 | -13.4
COc1ccc(C2CCCN2C(=O)c2cccs2)cc1 (stereo not given) | 78.5* | 0.4 | -7.6 | -5.2 | -13.8
CCS(=O)(=O)N1CC(=O)N(c2ccccc2C)C(C)(C(=O)NC2CCCCC2)C1 (stereo not given) | nt | -0.1 | nt | nt | -6.7
Cc1cc2oc(C(=O)Nc3ccc(S(=O)(=O)Nc4nccs4)cc3)cc(=O)c2cc1Cl | 33.8* | -0.3 | -3.2 | -2.3 | -3.5
Cc1ccc(C)c(N2CCN(CCCNC(=O)CCC(=O)N3CCOc4ccc(Cl)cc43)CC2)c1 | 55.7* | 4.5 | nt | nt | -22.6
OCC(CO)(CO)N=Cc1c(O)ccc2ccccc12 | -10.1 | -0.3 | 50.2* | 8.4 | -7.2
CCc1ccc(NC(=O)C2CCCN(S(=O)(=O)c3c(C)noc3/C=C/N(C)C)C2)cc1 (stereo not given) | nt | -0.2 | nt | nt | -6.3
O=C(Nc1ccc(C(=O)N2CCCC2)cc1)C1CC1 | nt | nt | nt | 0.2 | nt
CCN1CCN(CCn2c(=S)[nH]c3ccccc3c2=O)CC1 | 11.5 | -0.5 | -33.6 | -3.1 | -18.0
Cc1cccc(OCCN2CCOCC2)c1C | 41.1* | 23.8 | -0.5 | -0.9 | -12.1
COc1ccc(C)cc1NC(=O)CCCN1C(=O)C(c2ccccc2)Oc2cccnc21 (stereo not given) | 37.9* | -0.9 | -35.7 | -2.0 | 4.9
CCOC(=O)N1CCN(CC(O)COc2ccc(C(C)C)c(C)c2)CC1 (stereo not given) | 6.7 | 30.5* | -3.0 | -3.4 | -19.3
COc1cccc(-c2cc(=O)c3cc(NC(C)=O)ccc3[nH]2)c1 | 33.8* | 0.9 | -18.9 | -1.5 | 0.2
CC1CCN(C(=O)CSc2nc3ccccc3[nH]2)CC1 | 16.5 | -0.6 | -15.1 | -2.5 | -14.6
COc1ccc(-c2oc3ncn4nc(-c5ccccc5O)nc4c3c2-c2ccc(OC)cc2)cc1 | nt | -0.5 | nt | nt | -7.7
